Reference: the supplement of paper PMC6555819

test system: VDR:RXRa (NR concentration 270 nM, RXRa partner concentration 90 nM); assay: PBM binding z-score (relative to random genomic background probes); higher = stronger binding; sequences stand for … in GC…GCGATTGACAGCGTAGAATGAAGG
Description: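 Protein-binding microarray (Agilent 4x180K custom design, double-stranded 60-nt probes: 5' GC cap, 34-nt variable region, 24-nt constant primer region; full probe sequence given). Purified or IVT nuclear receptor:RXRα heterodimers (3:1 NR:RXRα, mostly 270:90 nM) or homodimers were incubated for 1 h in PBS with 2% milk and no ligand, then detected with Alexa488 antibodies. Fluorescence from o1-orientation probes (~5 replicates averaged) was converted to z-scores against 500 random hg19 background probes. Variable regions are seed direct-repeat (DR0–DR5) sites, all their single-nucleotide variants and half-site ablations.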

| Sequence | PBM binding z-score |
| --- | --- |
| AATACAGGGTCATCGAAGGCCAGAGTACGCACAG | 5.49 |
| ATATCTAGGTAAAGATAGTTCAGTGAATGCAAAT | 0.986 |
| AGAATGAGGTTTAGATCAGGGAAACAGAATACAT | -0.225 |
| ATCTCTAGGTAAAAGTTCATTGAATCCCGAGGAT | 2.82 |
| CCGAGTAGGTTATGGGGTATTCAGGCAACGGTGA | 0.559 |
| CAAACTCGGTCAAGGTCAAAGTCGGTTTGTGCCA | 4.95 |
| ACTATTAGTTTACTTAGGGCAACCGATACGACGC | 0.639 |
| CCAGACAGGTGAGAAGGTAACTCAACCTCGATTA | 0.0485 |
| CGTCCAAGGTCAATCCTAGGTCAGTGAAAGCATT | 4.96 |
| GCTCGGAGGACAAGGTCAAAGCTTTGTCCGTAGA | 3.38 |
| GCAGACAGGTGAATCGCAGGTAACTCAGGGTGGC | -0.428 |
| GCTCGGAGGACAAGGTCAGATCTTTGTCCGTAGA | 1.61 |
| TCATATAGGTAGAAGGTGAAAGTCGGTGTGGTAA | 0.866 |
| GCGACTGGGGCATCAGCAGGGTACCATAACTTAA | -0.459 |
| ATCTCTAGGTAACATGTTCAGTGAAAGAGAGGAC | 0.0615 |
| TAGCCTAGGTCATGGGCAAGTATACCACGCGAAC | 2.13 |
| CCTAGCAGGCCAATCTGGGTAACTCAAGGCTTGA | -0.773 |
| CCTAGTTGGTCAGGAGGTCATACACCGGATATGA | 3.75 |
| CAAGCTAGGTCAAGGTCAAAGTCGGTTTGTGCCA | 5.24 |
| TAGCCTAGGTCTTGCGGGCCAGTATAGTGTCGGC | -0.977 |

| Sequence | PBM binding z-score |
| --- | --- |
| ATACCAAGGTGATCGTGAGGTCGTTGACACTAAC | 3.35 |
| CCAGACAGGTGAAAGGTAACTCAATCTGGTACGC | 0.936 |
| TCTTGTAGATCAGCAGGTTAAGATAGCTGGCCAA | 0.44 |
| CGTCCAGGGTCAGCAGGTCAGTGAAAGCGACGTG | 4.15 |
| CCGACTGGGGCAAAGATTACCATACTCAGTACGA | -0.618 |
| GCGACTGAGGCAAAGCAGGTTACCATAAGGTTGG | -0.292 |
| ACAGACAGGTGATGAAGGTAAATCAGGCTATCAT | 0.133 |
| ATCTTTAGGTAAGACTCAGTTCAGTGAAGAACGC | 0.748 |
| CGAACTAGGTCAGAAAAGGACAGTGAAGGATGAT | 0.459 |
| CAAACTAGGTCAAGAGGACAAAGTCCGCTTCCCG | 1.98 |
| CAAACTAGGTCACCGGAAGGTCAAAGCCCGCATG | 5.79 |
| CCGATTAGTTGACCATAAGGGCAACCGAAGCTCG | 0.252 |
| CGAACTAGGTCATTGACAGCACAGTGAATAGTAA | 2.15 |
| TCAGACAGGAGAAGGTAACTCAGGTACGCAGTCG | 0.714 |
| CCCACTGGGGCAAGGTTACCATAACGCACAGCCA | 0.132 |
| ACAGACAGGTGATGAAGGTTACTCAGGCTATCAT | 1.64 |
| TGTCAAATTTCAAAGGTAACGTAAGTATCCACAC | 0.605 |
| CGAACTAGGTCATCCCGGACAGTGAATACATTGA | 3.63 |
| CCTACTGCGCCATTCAGAGGTCATTGATCATATG | 3.85 |
| ACTTACGGGTCAACTAGGTTATAGCACGCGTATA | 5.88 |
